This is part of a sample that, as a whole, favours compounds with a hit. Of some 83,000 tested, about 20% had one in any assay.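 Single-dose data. Exposure time 48 hours. Values below 10 considered active.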 Unmarked numbers belong to inactive results. The source made the active and inactive calls.
tested on: CAKI-1 renal; assay: NCI-60 one-dose screen, 48 h (100 = growth as untreated, 0 = no growth, -100 = all killed); details: 10 µM unless noted
Protocol: Growth inhibition of the CAKI-1 human tumor cell line is measured as a screen for anti-cancer activity. Cells are grown in 96 well plates and exposed to the test compound for 48 hours. Compounds are tested at a single concentration, which is 10^-5 M for most compounds. The reported endpoint is percent growth (GI% or GIPRCNT), where numbers from 0 - 100% represent growth inhibition, and numbers from -100% - 0 represent cell death. For example, a value of 40 represents 60% growth inhibition. A value of 0 means no net growth occurred over the course of the experiment. A value of -40 indicates 40% of cells at the beginning of the experiment died by the end of the experiment. A value of -100 means all cells are dead at the end of the experiment.
NCI-60 Human Tumor Cell Lines Screen was performed using the standard one-dose NCI protocol, which is described in more detail at https://dtp.cancer.gov/discovery_development/nci-60/default.htm.
Compounds with GIPRCNT values below 10 were considered active. Activity score was based on GIPRCNT using the following formula: […]
Score is 0 for GIPRCNT values of 100 or above, 50 for GIPRCNT values of 0, and 100 for GIPRCNT values of -100.

SMILES | growth
COc1cc(-c2nn(-c3cccc(NC(=O)c4ccccc4)c3)cc2-c2ccncc2)ccc1Cl | 40.6%
CCN1CCN(CC(=O)N2c3cccc4cccc(c34)N(C(=O)CN3CCN(CC)CC3)C2c2cn(-c3ccccc3)nc2-c2cccc([N+](=O)[O-])c2)CC1 | -5.5% (active)
CCN(CC)c1ccc2[nH]c3c(C(N)=O)cc(=O)c(=O)c=3oc2c1 | -33.2% (active)
Cc1cccc(/C=N/Nc2cc(C)c3cccc(C)c3n2)n1 | 98.3%
COc1ccc(C(=O)N2NC(=O)/C(=C/c3ccc(Br)cc3)N=C2c2ccccc2)cc1 | 96.9%
N[C@@H]1CCN(C(=O)c2cc3cc(Cl)c(F)c(F)c3[nH]2)C1 | 68%
Oc1ccc2cc(Br)ccc2c1-c1c(O)ccc2cc(Br)ccc12 | 40.2%
O=C(NNC(=S)Nc1ccccc1)c1cc2ccc1CCc1ccc(cc1)CC2 | 63.8%
CC(=O)Nc1ccc(/C=C/C(=O)c2ccccc2)cc1 | 104%
CN1CCN(Cc2ccc(NC(=O)c3cncc(C#Cc4cnc(N)c5ccncc45)c3)cc2C(F)(F)F)CC1 | 4.48% (active)
COc1cc2c(cc1OCCCN1CCN(CCCn3c4ccccc4c4ccccc43)CC1)N=C[C@@H]1CCCN1C2=O | -75% (active)
Cc1nn(-c2ccc(Cl)cc2)c2ncnc(N/N=C/c3cccc([N+](=O)[O-])c3)c12 | 76.4%
COc1cc(/C=C/c2cc(/C=C/c3ccc(O)c(OC)c3)n(C(N)=O)n2)ccc1O | 14.1%
Cc1cc(C(C)(C)C)ccc1S | 93.1%
O=S(=O)(NCCNc1nccc(-c2c(-c3ccc(F)cc3)nc3sccn23)n1)c1ccc(F)cc1 | 62.7%
O=c1cc(Cc2ccc([N+](=O)[O-])cc2)[nH]c(=O)[nH]1 | 110%
ClC(Cl)c1nc(-c2cccnc2)n2nc(-c3ccccc3)cc2n1 | -2.31% (active)
COc1ccc(-c2nc(/C=N/Nc3cc(C)nc4ccc(Br)cc34)c(C)o2)cc1 | -91.2% (active)
CN(CCCCCl)P(=O)(OCc1ccc([N+](=O)[O-])o1)C(F)(F)C[C@H](NC(=O)CNC(=O)c1ccc(N=[N+]=[N-])cc1)C(=O)NCCc1ccc(O)cc1 (stereo not given in full) | 105%
CC(C)OC(=O)N1CCOCC1 | 105%

SMILES | growth
COc1cccc(/C=C2\Oc3cc(OCCCN4CCCC4)ccc3C2=O)c1 | 85.5%
CCN(CC)CCC(CNc1c2ccc(Cl)cc2nc2ccc(OC)cc12)c1ccccc1 (stereo not given) | -40.5% (active)
O=C1NN(C(=O)c2ccc(Cl)cc2)C(c2ccccc2)=N/C1=C\c1ccc(F)cc1 | 85.1%
O=C1NC(=C(Cl)Cl)/C(=N/S(=O)(=O)N2CCC(C3(C(F)(F)F)N=N3)CC2)N1 | 74.5%
COc1ccc(/C=C2\Oc3cc(OCCCN4CCCC4)ccc3C2=O)c(OC)c1 | 91.9%
C=C[C@@H]1C[C@H](O)Cc2ccccc2N1 | 100%
Cc1ccc(C(=O)NCCCNc2nccc(-n3ccc4cccnc43)n2)cc1 | 96.6%
COc1cccc(-c2nc3sccn3c2-c2ccnc(NCCCNS(=O)(=O)c3ccc(F)cc3)c2)c1 | 23.9%
COc1ccc(Nc2nn3c(-c4ccccc4)cc(-c4ccccc4)nc3c2C(N)=O)c(OC)c1 | 77.4%
O=C(/C=C/c1ccccc1)c1cccc(O)c1 | 93.6%
COc1ccc(S(=O)(=O)NCCCNc2nccc(-c3c(-c4cccc([N+](=O)[O-])c4)nc4sccn34)n2)cc1 | 34.9%
Cn1c2ccc(Br)cc2c2c3c(c4c5ccccc5[nH]c4c21)C(=O)N(O)C3=O | -76.6% (active)
Cc1ccc(S(=O)(=O)c2nc(-c3ccccc3)oc2S(C)(=O)=O)cc1 | -98.9% (active)
O=C(Nc1cccc(-n2cc(-c3ccncc3)c(-c3ccc(Cl)c(O)c3)n2)c1)Nc1cccc(C(F)(F)F)c1 | 30.1%
CNC(=S)NNC(=O)C1CC1 | 96%
C1=Cc2ccccc2N(c2nnc(-c3ccccc3)o2)c2ccccc21 | 83.3%
Fc1ccc(CNCCNc2ncnc3c2cnn3-c2ccccc2)cc1 | 87.2%
NC1N=C(SCC(=O)N2CCN(c3cc4c(cc3F)c(=O)c(C(=O)O)cn4C3CC3)CC2)NC(=O)/C1=C/c1ccc(Cl)cc1 (stereo not given) | 91.2%
O=C1Nc2ccc3c(c2/C1=C\c1cc2c(cc1Br)OCO2)OCO3 | -25.7% (active)
CN(C)c1nc2c(N)ncnc2n1C1OC(CO)C(O)C1O (stereo not given) | 99.3%
